Bioassay records (PubChem BioAssay)
An excerpt weighted towards active compounds, which were near 7.9% of everything screened.
MARV entry inh = blocks Marburg virus binding to or entry into cells. Potency, µM (highest dose often 37.8 µM), for inactives: top-dose activity change, negative = inhibition, usual class: inhibitors. 300,000 tested, 1.8% active. AID 540276. Marburg virus pseudotyped entry inhibition, cell reporter; calls by dose curve; tested in HEK293 cells; further: potency means the concentration at half of the fitted maximal effect
FMDV antiviral = foot and mouth disease virus antiviral activity; FMDV antiviral cell-based qHTS; Potency, µM (titrated, usually from 57.9 µM), for inactives: top-dose activity change, negative = inhibition, actives largely listed as inhibitors; 410,000 tested, 1.2% active; AID 1159524; calls by dose curve; tested in HEK293T cells; further: read-out not given here; potency means the concentration at half of the fitted maximal effect; nearly all actives have a fitted effect of over 45% in size
LASV entry inh = inhibitors of Lassa virus binding or cell entry. Lassa virus pseudotype entry inhibition, cell reporter. 300,000 tested, 1.2% active. Potency, µM (highest dose often 37.9 µM), for inactives: at the top dose activity change, negative = inhibition, actives largely listed as inhibitors; calls by dose curve; tested in HEK293 cells; further: potency means the concentration at half of the fitted maximal effect; nearly all actives have a fitted effect of over 50% in size
HCMV antiviral = blocks human cytomegalovirus replication; HFF cells, HCMV-luciferase reporter, 72 h; active compounds read low; activity change, negative = inhibition, % at 57.5 µM; 410,000 tested, 4.5% active; in the data active means activity change below about -60%; inconclusive means no clear call, values can overlap the other calls; inactive means above about -39%
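Two compound doses tested in HFFs infected with HCMV-luciferase, MOI 1 PFU/cell, 72 h at 37C. Lysate luminescence read with OneGlo; data normalized against buffer-only and 10uM Salinomycin inhibitor controls.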
HCV inhibitor = HCV inhibition; 340,000 tested, 3.4% active; Huh7.5.1 HCVcc-Cre infection, luciferase reporter, 44 h; Potency, µM (titrated, usually from 41.8 µM), without a hit: top-dose activity change, negative = inhibition, usual class: inhibitors; AID 651820; active means well fitted inhibition curve with a large enough effect; inconclusive means small, poorly fitted or top-dose-only effect, or another doubt; inactive means no such curve, though single readings can be large or run the other way; further: potency means the concentration at half of the fitted maximal effect
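A cell-based infection assay in which seeded cells (1,000 per well) receive test compound after 4 h, are inoculated with HCVcc-Cre at approximately 0.5 moi, and are incubated 44 h before luminescence detection.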
Numbers without * were called inactive; ! = repeats disagree; [ ] = remark or other dose. On the % scale 0 is the no-effect control and ±100 the full control effect.

`CNc1nc(N)c([N+](=O)[O-])c(NC2CCCCC2)n1` gave MARV entry inh 13%, FMDV antiviral 2%, LASV entry inh inconclusive, HCMV antiviral 34 and HCV inhibitor -27%.
For CCOC(=O)c1sc2nc(CC(=O)OC)nc(NCCN(CC)CC)c2c1C the results were MARV entry inh inconclusive, FMDV antiviral -11%, LASV entry inh -15%, HCMV antiviral -31 and HCV inhibitor 11µM*.
COc1ccc(-c2noc(Cn3c(=O)c4ccccc4n(CC(=O)Nc4cccc(OC)c4)c3=O)n2)cc1 was read as FMDV antiviral 0%, LASV entry inh 5%[46.1 µM] and HCMV antiviral -13.
Screening Cc1ccc(-c2ccc(=O)n(Cc3cccc(Br)c3)n2)cc1 returned MARV entry inh -22%[46.1 µM], FMDV antiviral 7%, LASV entry inh -23%[46.1 µM], HCMV antiviral -5 and HCV inhibitor inconclusive.
For N/C(=N\c1nc2c(c(=O)[nH]1)CCC2)Nc1cccc(Cl)c1 the results were MARV entry inh 6.3µM*, FMDV antiviral -14%, LASV entry inh -27%, HCMV antiviral -28 and HCV inhibitor 1%.
For Cc1cc(C)c(-c2csc(NC(=O)/C=C/c3cccs3)n2)c(C)c1 the results were MARV entry inh inconclusive, FMDV antiviral inconclusive, LASV entry inh inconclusive, HCMV antiviral -100* and HCV inhibitor 10µM*.
For O=C(CSc1nnc(NC(=O)C2CCC2)s1)Nc1ccc(N2CCOCC2)cc1 the results were MARV entry inh -15%, FMDV antiviral -12%, LASV entry inh -8%, HCMV antiviral -108* and HCV inhibitor -10%.
Screening CCOC(=O)c1cnc2c(C(=O)OC)cccc2c1NCc1ccco1 returned MARV entry inh -6%, FMDV antiviral -30%, LASV entry inh 4%, HCMV antiviral 98 and HCV inhibitor 4%.
For Cc1cc(C)c(C)c(OCC(=O)O/N=C(\N)c2ccccn2)c1 the results were MARV entry inh -18%, FMDV antiviral -5%, LASV entry inh inconclusive, HCMV antiviral -10 and HCV inhibitor 10µM*.
`S=C(NC1CCCC1)N1CCN(c2cccc(Cl)c2)CC1` gave FMDV antiviral inconclusive, HCMV antiviral inconclusive and HCV inhibitor 13µM*.
For Cc1cc(N2CCCC(C(=O)Nc3cccc4ccccc34)C2)n2ncnc2n1 (stereo not drawn) the results were MARV entry inh -15%[46.1 µM], FMDV antiviral inconclusive, LASV entry inh -22%, HCMV antiviral -69* and HCV inhibitor inconclusive.
`O=[N+]([O-])c1ccc(Sc2nccn2Cc2ccccc2)c([N+](=O)[O-])c1` gave MARV entry inh inconclusive, FMDV antiviral 28µM*, LASV entry inh 5%, HCMV antiviral -37 and HCV inhibitor inconclusive.
CC(=O)Nc1nc(SCC(=O)NCc2ccc(F)cc2)[nH]c(=O)c1NC(=O)c1cccs1 was read as FMDV antiviral -3%, HCMV antiviral -16 and HCV inhibitor 24%.
`Cc1ccc(S(=O)(=O)NCc2ccc(C(=O)N3CCN(Cc4ccccc4)CC3)cc2)cc1` gave MARV entry inh inconclusive, LASV entry inh inconclusive, HCMV antiviral -93* and HCV inhibitor 4µM*.
CCCCCCN1Cc2ccccc2C1 was read as MARV entry inh inconclusive, FMDV antiviral -8%, LASV entry inh -2%, HCMV antiviral -17 and HCV inhibitor 9%.
Screening N#Cc1cccc(-c2nc(Nc3ccncc3)c3ccccc3n2)c1 returned FMDV antiviral -14%.
Screening COc1cccc(CNC(=O)c2ccc(NC(=O)N3CCCCc4ccccc43)cc2)c1OC returned FMDV antiviral -29%, LASV entry inh -8%[46.1 µM] and HCMV antiviral -2.
O=C(O)c1ccc(S(=O)(=O)NC2CCCc3ccccc32)cc1 (stereo not drawn) was read as MARV entry inh 1%, FMDV antiviral -21%, LASV entry inh -7%, HCMV antiviral 7 and HCV inhibitor inconclusive.
`N#Cc1cnn(-c2ccccc2)c1NC(=O)CN1CCN(c2ccccc2)CC1` gave MARV entry inh -10%[46.1 µM], FMDV antiviral -18%, LASV entry inh -5%, HCMV antiviral 22 and HCV inhibitor 15%.
For Cc1ccc(-n2ncc3c2CC(C)(C)CC3NC(=O)CCc2cccnc2)cc1 (stereo not drawn) the results were MARV entry inh -29%, FMDV antiviral inconclusive, LASV entry inh -27% and HCV inhibitor inconclusive.
C[C@@H]1CN([C@@H](C)CO)C(=O)CCCn2nncc2CO[C@@H]1CN(C)C(=O)c1ccc(N2CCN(C)CC2)cc1 was read as FMDV antiviral -16% and HCMV antiviral 40.
COc1cccc2cc(C(=O)C3=C(O)C(=O)N(c4cc(C)on4)C3c3cccs3)oc12 (stereo not drawn) was read as FMDV antiviral -18%, HCMV antiviral -70* and HCV inhibitor -5%.
For CCN(CC)c1cc(C)c2cc(NC(=O)c3ccccc3F)ccc2n1 the results were MARV entry inh -4%, FMDV antiviral -9%, HCMV antiviral -80* and HCV inhibitor 10µM*.
For CCCC(=O)N1CCCC1(C)C(=O)NCc1ccc(F)cc1Cl (stereo not drawn) the results were FMDV antiviral -7% and HCMV antiviral 5.
Screening COc1ccc(C(=O)C2CCCN(Cc3ccc4nonc4c3)C2)cc1F (stereo not drawn) returned MARV entry inh -26%[46.1 µM], FMDV antiviral -20%, LASV entry inh inconclusive, HCMV antiviral 19 and HCV inhibitor -22%.
`CCOC(=O)C1=C(N)Oc2cc(O)ccc2C1c1ccccc1` (stereo not drawn) gave FMDV antiviral inconclusive, HCMV antiviral -29 and HCV inhibitor 8%.
For COc1ccc([C@H]2C[C@H](O)[C@@H](n3cc(COC(=O)c4ccccc4)nn3)CN2CC2CCCCC2)cc1 the results were FMDV antiviral inconclusive, LASV entry inh inconclusive and HCMV antiviral -90*.
Screening O=C(Cc1cccs1)N1CCC(c2nc3c(nnn3Cc3ccc(F)cc3)c(=O)[nH]2)CC1 returned MARV entry inh -6%, FMDV antiviral -13%, LASV entry inh -9%, HCMV antiviral -95* and HCV inhibitor 13%.
`CC(=NNC(=S)N1CCCCCC1)c1cccc2cccnc12` gave MARV entry inh inconclusive, FMDV antiviral 21%, LASV entry inh inconclusive, HCMV antiviral -75* and HCV inhibitor inconclusive.
For Cc1ccc2nc(NC(=O)CSc3nccn3Cc3ccc(Cl)cc3)sc2c1 the results were FMDV antiviral 17%, LASV entry inh 10%[46.1 µM] and HCMV antiviral -11.
`Cc1ccc(NC(=O)Cn2c(=O)n(CCC(=O)N3CCc4ccccc4C3)c(=O)c3ccccc32)c(C)c1` gave MARV entry inh -3%[46.1 µM], FMDV antiviral -9%, LASV entry inh -22%[46.1 µM] and HCMV antiviral -65*.
For CC(C)(C)NC(=O)N1CCC(C(=O)O)CC1 the results were FMDV antiviral -16%, LASV entry inh 0%[46.1 µM] and HCMV antiviral 10.
